G9a block: qHTS Assay for Inhibitors of Histone Lysine Methyltransferase G9a | Histone-lysine N-methyltransferase EHMT2 (Homo sapiens), Q96KQ7 | G9a H3K9 monomethylation, AlphaScreen, 2 h | Potency, µM (series often up to 102 µM), without a hit: top-dose activity, negative = inhibition, usual class: inhibitors | 8.8% of 350,000 active; note: potency is the fitted concentration of half-maximal effect; % is set by controls: 0 for no effect and ±100 for the full control effect; nearly all actives have a fitted effect of over 75% in size
Target sequence (Q96KQ7 913-1193 limits assumed): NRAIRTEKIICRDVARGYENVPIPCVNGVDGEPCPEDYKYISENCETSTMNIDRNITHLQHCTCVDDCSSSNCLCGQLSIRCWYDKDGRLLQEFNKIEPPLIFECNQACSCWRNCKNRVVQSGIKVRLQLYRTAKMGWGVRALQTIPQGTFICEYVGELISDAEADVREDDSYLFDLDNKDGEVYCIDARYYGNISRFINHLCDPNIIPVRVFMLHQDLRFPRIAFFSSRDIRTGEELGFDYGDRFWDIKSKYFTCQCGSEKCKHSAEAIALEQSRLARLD
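Chemiluminescent proximity detection of H3K9 monomethylation, read after 10 min bead incubation in the dark. Reaction: 20 nM G9a, 500 nM biotin-H3K9 peptide, 20 uM SAM cofactor, 2 h, room temperature, following 15 min enzyme-compound preincubation.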
LMNA splice mod: qHTS Assay for Modulators of Lamin A Splicing; HeLa LMNA splicing GFP/RFP minigene ratio, 48 h; Potency, µM (highest dose often 46.1 µM), inactives show top-dose ratio change, negative = inhibition, usual class: inhibitors; 0.01% of 200,000 active; AID 1487, 2009; active = well fitted inhibition curve with a large enough effect in the signal ratio, with a control signal flat, not every such curve was filed as active; inconclusive = small, poorly fitted or top-dose-only effect, or effect the other way, or a change in a side signal; the % refers to the signal ratio; note: potency is the fitted concentration of half-maximal effect; % is set by controls: 0 for no effect and ±100 for the full control effect
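S3 HeLa cells stably expressing lamin A-EGFP splicing minigene plus DsRed2, 600 cells/well, 48 h compound exposure at 37C. Laser-scanning cytometry; analysed as GFP (500-530 nm)/RFP (575-640 nm) total intensity ratio; 0.5% DMSO vehicle.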
KDM4E inh: qHTS Assay for Inhibitors of Human Jumonji Domain Containing 2E (JMJD2E) | AID 2147, 2009 | Potency, µM (highest dose often 57.1 µM), for inactives: top-dose activity change, negative = inhibition, usual class: inhibitors | Lysine-specific demethylase 4E (Homo sapiens), B2RXH2 | 1.6% of 230,000 active | JMJD2E catalytic domain, FDH-coupled NADH fluorescence (FDH is formaldehyde dehydrogenase);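 note: potency is the fitted concentration of half-maximal effect; 0% = wells with enzyme and -100% = buffer wells without enzyme; nearly all actives have a fitted effect of over 50% in size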
Target sequence (B2RXH2 1-337 limits assumed): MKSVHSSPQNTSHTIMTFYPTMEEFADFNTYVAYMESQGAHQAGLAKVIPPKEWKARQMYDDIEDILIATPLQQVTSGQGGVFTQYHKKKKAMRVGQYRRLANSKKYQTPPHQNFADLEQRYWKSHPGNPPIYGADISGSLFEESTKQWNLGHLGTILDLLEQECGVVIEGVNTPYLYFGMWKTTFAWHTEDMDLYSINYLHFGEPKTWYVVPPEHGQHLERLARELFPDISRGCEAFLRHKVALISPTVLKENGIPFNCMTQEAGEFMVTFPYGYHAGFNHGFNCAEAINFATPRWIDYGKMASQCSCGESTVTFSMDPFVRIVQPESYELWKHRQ
ALDH1A1 block: qHTS Assay for Inhibitors of Aldehyde Dehydrogenase 1 (ALDH1A1). Purified ALDH1A1, NADH fluorescence, propionaldehyde substrate. Potency, µM (series often up to 75.3 µM), for the others: at the highest dose activity, negative = inhibition, usual class: inhibitors. 7.3% of 220,000 active; active = well fitted inhibition curve with a large enough effect, not every such curve was filed as active; inconclusive = small, poorly fitted or top-dose-only effect, or another doubt; inactive = no such curve, though single readings can be large or run the other way;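 note: potency is the fitted concentration of half-maximal effect; plate controls were no enzyme wells and a reference inhibitor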
miR-21 reporter: qHTS Assay for Modulators of miRNAs and/orActivators of miR-21 | HeLa miR-21 FLuc reporter, luciferase, 48 h | Potency, µM (highest dose often 38.3 µM), without a hit: at the top dose activity change, positive = activation, hits mostly activators | 340,000 tested, under 10 active;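 note: % of control where 0% means no effect; miR-21 action dims this reporter so a rising signal means less miR-21 action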
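Using DMEM plus 10% FBS, HeLa miR-21-FLuc cells are incubated with test compounds (final up to about 40uM) for 48 hours; firefly luciferase signal is then imaged following reagent-mediated lysis.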
Sfp PPTase inh: qHTS Assay for Inhibitors of Bacillus subtilis Sfp phosphopantetheinyl transferase (PPTase); 4'-phosphopantetheinyl transferase ffp (Bacillus subtilis), Q9F4F7; Biochemical Sfp PPTase activity, qHTS; Potency, µM, for the others: largest response in the series, negative = inhibition, usual class: inhibitors; 3.5% of 310,000 active; AID 1490, 2009;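 note: the enzyme is Sfp with the accession as filed and its product quenches rhodamine fluorescence; potency is the fitted concentration of half-maximal effect; 0% = enzyme reaction without inhibitor and -100% = no enzyme wells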
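Fluorescence-quenching assay with 15 nM Sfp, 5 uM rhodamine-CoA and 12.5 uM BHQ-2-labelled ybbR peptide in pH 7.6 Hepes/MgCl2 buffer. Enzyme was pre-incubated with compound for 15 min at room temperature. Rate was taken from the 30-min fluorescence change (525/598 nm).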
Active calls of the source: *; ? = inconclusive; . = not tested or not shown; [ ] = remark or other dose. Rows were chosen to be rich in hits. Some 13% of all compounds tested hit in one or more screens of this group. Unless noted, calls come from the whole dose curve; as a rule, active = well fitted curve in the direction sought with a large enough effect; inconclusive = small, poorly fitted or top-dose-only effect, or another doubt; inactive = no such curve, though single readings can be large; an effect the other way counts as inactive or inconclusive.

SMILES	G9a block	LMNA splice mod	KDM4E inh	ALDH1A1 block	miR-21 reporter	Sfp PPTase inh
COc1cc([N+](=O)[O-])ccc1-c1ccc(C(=O)Nc2ccc(NC(C)=O)cc2)o1	8.91µM*	-18.7%	1.7%	0.891µM*	-23.5%	10µM*
CCc1ccccc1NC(=O)/C(=C/c1ccco1)c1ccccc1	39.8µM*	?	14.9%	?	0.8%	44.7µM*
CCOc1cc(N2CCOCC2)c(OCC)cc1NC(=O)CCC1CCCC1	-3.5%[59 µM]	0.1%	-3.2%	?	-0.9%	-20.5%
CCc1cc(=O)oc2c(C)c(OCC(=O)Nc3ccc(S(=O)(=O)N(CC)CC)cc3)ccc12	2.9%[59 µM]	.	.	.	-1.0%	.
CCn1c(=O)n(CCOC)c(=O)c2c3c(sc21)CCCC3	-45.7%[59 µM]	-5.8%	1.6%	-9.7%	-13.8%	-2.2%
COc1ccccc1NC(=O)C1=C(C)Nc2nnnn2C1c1cc(Br)c(O)c(OC)c1 (configuration not stated)	-1.7%[59 µM]	.	.	.	-0.4%	.
COc1ccc(OCC(=O)OCC(=O)NC2CCCCC2C)cc1 (configuration not stated)	25.6%[12.7 µM]	.	.	.	.	.
CCOC(=O)c1cnc(SC2CC(=O)N(c3cccc(OC)c3)C2=O)nc1N (configuration not stated)	35.5µM*	8.2%	-3.5%	-0.7%	-14.6%	-4.8%
Brc1ccc(CNc2cc3c(cc2Br)OCCO3)cc1	44.7µM*	3.3%[9.22 µM]	3.3%	-0.4%	-23.0%	14.5%
O=C(Nc1cc(Cl)ccc1-n1cncn1)c1ccc(Br)o1	56.2µM*	.	.	.	.	.
Cc1ccc(CNC(=O)C2CCN(S(=O)(=O)c3c(C)noc3/C=C/c3ccco3)CC2)cc1	?	0.5%	?	?	0.3%	39.8µM*
O=C(N/N=C/c1ccccc1O)c1cccc(C(F)(F)F)c1	-4.8%[59 µM]	?	?	6.2%	?	20.5%
COc1ccc(/C=C/C(=O)c2nc3ccccc3n2CC(=O)c2ccc(OC)cc2)cc1	8.7%[59 µM]	?	?	15.8µM*	-0.4%	7.6%
COc1ccc2[nH]cc(CCNc3ccnc(-c4ccc(C(=O)N(C)C)cc4)n3)c2c1	-7.8%[0.501 µM]	?	.	10.7%	.	5.3%
COc1c(C(=O)NC(=S)Nc2nnn(C)n2)cc2ccccc2c1Br	.	.	.	.	-1.2%	7.5%
CCC1=[N+](CC(=O)c2ccc(Br)cc2)CCn2c(C)ccc21	31.6µM*	.	?	.	-34.5%	-17.2%
CCc1ccc(-c2nc(CS(=O)CC(=O)NCCc3ccc(C)cc3)c(C)o2)cc1 (configuration not stated)	?	14.0%[46 µM]	.	.	-4.0%	.
Cc1cccc2sc(N(CCCN(C)C)C(=O)c3ccc4ncsc4c3)nc12	31.6µM*	.	.	.	-34.5%	-23.8%
COc1ccc(C2C(C#N)=C(N)Oc3c2c(C)nn3-c2ccccc2)cc1Cn1nc(C)c([N+](=O)[O-])c1C (configuration not stated)	.	?	-18.3%	5.01µM*	-7.4%	-16.2%
C#CCOCCOCCOCCNc1nc(N2CCN(C(=O)Cn3cc(CCCN=C(N)N)nn3)CC2)nc(N2CCN(C(=O)[C@H]([C@@H](C)O)n3cc(CCCCN)nn3)CC2)n1	7.3%[2.33 µM]	.	.	.	.	.
Cc1ccccc1CSc1ncc(Cl)c(C(=O)Nc2nc3ccc(F)cc3s2)n1	-18.0%[59 µM]	.	.	.	0.0%	.
O=C(CCCCCn1c(=O)[nH]c2ccccc2c1=O)N1CCN(c2ccc(Cl)cc2)CC1	6.4%[59 µM]	-9.1%[46 µM]	.	.	?	.
CCCN1/C(=C2/SC(=S)N(CC)C2=O)C=Cc2ccccc21	?	-2.8%	-1.2%	?	0.1%	?
Cc1cc(C)cc(OCC(O)CN2CCC(CN3C(=O)c4cccc5cccc(c45)C3=O)CC2)c1 (configuration not stated)	8.2%[0.501 µM]	0.3%[0.0737 µM]	-1.3%	8.2%	-20.3%	-0.8%
O=c1oc2ccccc2nc1/C=C(O)/C=C/c1ccc(F)cc1	44.7µM*	?	1.9%	-136.8%	-28.4%	79.4µM*
SMILES	G9a block	LMNA splice mod	KDM4E inh	ALDH1A1 block	miR-21 reporter	Sfp PPTase inh
CC(C)NC(=O)C(C)Oc1ccc(S(=O)(=O)NCc2ccc3c(c2)OCO3)cc1 (configuration not stated)	-28.0%[0.501 µM]	.	.	.	-1.0%	26.9%
CC(C(=O)NC1CCCc2ccccc21)N1CCN(Cc2ccc3c(c2)OCO3)CC1 (configuration not stated)	-48.4%[59 µM]	?	4.7%	6.31µM*	-2.1%	9.2%
CSc1ccccc1-n1nnnc1SCC(=O)NCc1cccs1	-1.7%[59 µM]	-4.5%	3.1%	15.8µM*	-10.6%	10.9%
CC(=O)c1ccc(NC(=O)c2ccccc2-c2ccccc2C(=O)O)cc1	.	.	.	.	3.6%	15.5%
O=C(/C=C\N1CCOCC1)c1ccc(Br)cc1	-11.8%	.	.	.	-25.7%	30.2%
O=C(CSC1=NCCN1)c1ccccc1	.	.	.	-2.1%[13.5 µM]	.	.
O=C(Nc1nnc(SCC(=O)N2CCCCC2)s1)c1ccccc1F	30.9%	.	.	.	-16.9%	4.9%
COc1cc(/C=C2/SC(=NCc3ccccc3)N(Cc3ccccc3)C2=O)ccc1O	-0.2%[59 µM]	-2.6%	-10.8%	2.24µM*	-16.0%	6.3%
COC(=O)N1CCC[C@@]2(CCN(Cc3nccs3)C2)C1	2.0%[12.7 µM]	.	.	7.8%	.	11.6%
CCc1c2c(nc3c(C(C)C)cccc13)-c1cccc(=O)n1C2	.	.	?	?	.	50.1µM*
COc1ccc(NC(=O)CN(C)CC(=O)Nc2cccc3ccccc23)c(OC)c1	17.8µM*	.	.	.	.	.
CCOC(=O)Nc1c(C(=O)OC)[nH]c2cc(OC)ccc12	-29.8%	-11.6%	-28.2%	?	12.6%	5.2%
Nc1nc2ccccc2nc1N	-18.1%	-9.0%	3.16µM*	?	-12.5%	-3.1%
c1ccc2sc(SSc3nc4ccccc4s3)nc2c1	?	.	.	0.251µM*	.	56.2µM*
C[C@@H](C(=O)Nc1ccc2ccccc2c1)[C@H]1C[C@]1(C)[C@H](NC(=O)c1ccccc1)c1ccccc1	.	.	-12.8%	0.794µM*	.	14.1%
CCCOc1ccc(C(=O)C(c2ccccc2)N2CCOCC2)cc1 (configuration not stated)	?	-6.0%	2.6%	12.6µM*	-5.4%	-25.4%

Bioassay records deposited in PubChem by National Center for Advancing Translational Sciences (NCATS).
